Among the data in PubChem BioAssay (NCATS) are Potency and outcome values, retold here.

Records with an inconclusive call do not appear. Activity calls are given as the source filed them. Unless noted, calls follow the shape of the dose curve; as a rule, active = well fitted curve in the direction sought with a large enough effect; inconclusive = small, poorly fitted or top-dose-only effect, or another doubt; inactive = no such curve, though single readings can be large; an effect the other way counts as inactive or inconclusive.

Assay [1] in a line: S16 Schwann cell viability assay (CellTiter-Glo assay) (AID 624031). Also: nearly all actives have a fitted effect of over 70% in size. In short, it runs like this: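 Native S16 rat Schwann cells, 500-750 cells/well in DMEM with 10% FBS, dosed with compound after overnight culture and incubated 24h at 37 degree Celsius/5% CO2. Viability by CellTiter-Glo luminescence; % activity normalized to no-cell wells and DMSO-treated cells.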
(In general: ATP-based viability assays read luminescence as a measure of living cells.)

For a further assay, the system named is ATS189. Put plainly: qHTS profiling for inhibitors of Plasmodium falciparum proliferation (AID 504749). Also: nearly all actives have a fitted effect of over 60% in size. Also: potency is read from the fitted curve at half-maximal effect. The settings on record: P. falciparum in erythrocytes, SYBR Green DNA, 72 h; series mostly up to 12.8 µM. An outline of the steps:
(§1)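 Readout was DNA-dye fluorescence from lysed cultures, ex 485/em 535 nm. Parasitized red cells had grown 72 h with compound; data scaled between 0.29 uM artemisinin and DMSO wells and corrected using vehicle-only plates.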
For orientation: Quantitative high-throughput screening tests each substance at several concentrations.

The test system of another assay is CP185. The description is as above. The note with it: P. falciparum in erythrocytes, SYBR Green DNA, 72 h; series mostly up to 12.8 µM. In short, it runs like this: as §1
The test system of the next assay is CP191. The description is as above. The settings on record: P. falciparum in erythrocytes, SYBR Green DNA, 72 h; series mostly up to 12.8 µM. An outline of the steps:
as §1

The subject of the next assay is CP201. Described as above. The settings on record: P. falciparum in erythrocytes, SYBR Green DNA, 72 h; series mostly up to 12.8 µM. An outline of the steps: as §1
A further assay deals with CP247. Described as above. The note with it: P. falciparum in erythrocytes, SYBR Green DNA, 72 h; series mostly up to 12.8 µM. In short, it runs like this:
as §1

The subject of another assay is CP250. The assay is described as above. The settings on record: P. falciparum in erythrocytes, SYBR Green DNA, 72 h; series mostly up to 12.8 µM. An outline of the steps:
as §1

The next assay has as its system CP256. The description is as above. The settings on record: P. falciparum in erythrocytes, SYBR Green DNA, 72 h; series mostly up to 12.8 µM. In short, it runs like this: as §1
The subject of a further assay is CP262. Described as above. The note with it: P. falciparum in erythrocytes, SYBR Green DNA, 72 h; series mostly up to 12.8 µM. In short, it runs like this: as §1
Another assay deals with CP325. The assay is described as above. The note with it: P. falciparum in erythrocytes, SYBR Green DNA, 72 h; series mostly up to 12.8 µM. An outline of the steps:
as §1

For a further assay, the system named is CP329. The description is as above. The settings on record: P. falciparum in erythrocytes, SYBR Green DNA, 72 h; series mostly up to 12.8 µM. An outline of the steps: as §1
The next assay has as its system Dd2. The assay is described as above. The settings on record: P. falciparum in erythrocytes, SYBR Green DNA, 72 h; series mostly up to 12.8 µM. An outline of the steps: as §1
For a further assay, the system named is JCK. Described as above. The settings on record: P. falciparum in erythrocytes, SYBR Green DNA, 72 h; series mostly up to 12.8 µM. In short, it runs like this: as §1
The subject of a further assay is N140. Described as above. The settings on record: P. falciparum in erythrocytes, SYBR Green DNA, 72 h; series mostly up to 12.8 µM. In short, it runs like this: as §1
The next assay has as its system PC15. The assay is described as above. The settings on record: P. falciparum in erythrocytes, SYBR Green DNA, 72 h; series mostly up to 12.8 µM. In short, it runs like this: as §1
The subject of another assay is PC49. The assay is described as above. The settings on record: P. falciparum in erythrocytes, SYBR Green DNA, 72 h; series mostly up to 12.8 µM. In short, it runs like this: as §1
Another assay concerns SC27B. Described as above. The note with it: P. falciparum in erythrocytes, SYBR Green DNA, 72 h; series mostly up to 12.8 µM. An outline of the steps: as §1
The subject of a further assay is TAB113. The description is as above. The note with it: P. falciparum in erythrocytes, SYBR Green DNA, 72 h; series mostly up to 12.8 µM. An outline of the steps: as §1
In assay [2] the target is Guanine nucleotide-binding protein G(i) subunit alpha-1 (Homo sapiens) (UniProt P63096). Put plainly: qHTS Assay for Inhibitors of RGS12 GoLoco Motif Activity (Green Fluorophore) (AID 879). Also: potency is read from the fitted curve at half-maximal effect. An outline of the steps: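 Fluorescence polarization assay: 50 nM Gαi1 with 10 nM FITC-labeled RGS12 GoLoco peptide in 10 mM Tris pH 7.5, 150 mM NaCl, 0.1 mM GDP, 0.05% NP40, 10 min at room temperature with compound.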
Chain of Guanine nucleotide-binding protein G(i) subunit alpha-1 (Homo sapiens) (P63096 whole entry, looked up): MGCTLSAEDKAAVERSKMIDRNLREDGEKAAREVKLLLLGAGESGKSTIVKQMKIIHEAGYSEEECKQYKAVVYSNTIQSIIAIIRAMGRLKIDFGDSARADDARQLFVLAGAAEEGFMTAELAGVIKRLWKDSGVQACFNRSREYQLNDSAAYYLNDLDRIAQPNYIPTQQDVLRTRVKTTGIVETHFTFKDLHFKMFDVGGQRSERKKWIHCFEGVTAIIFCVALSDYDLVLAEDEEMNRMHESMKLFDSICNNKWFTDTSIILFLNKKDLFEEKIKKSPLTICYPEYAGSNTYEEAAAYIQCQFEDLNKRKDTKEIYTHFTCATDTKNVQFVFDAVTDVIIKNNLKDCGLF

Assay [3] addresses Pyruvate kinase PKM (Homo sapiens) (UniProt P14618). In words: qHTS Assay for Activators of Human Muscle Pyruvate Kinase (AID 954; active = well fitted curve in the direction sought with a large enough effect, not every such curve was filed as active). In short, it runs like this: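 Purified human PKM2 (0.1 nM) with 0.5 mM PEP (Km) and 0.1 mM ADP in 50 mM imidazole pH 7.2, KCl, MgCl2, 1 h at room temperature; ATP formed read by coupled luciferase luminescence. Normalized to no-enzyme/110 uM thiadiazolimine inhibition; 0.3 nM enzyme column for activation.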

Chain of Pyruvate kinase PKM (Homo sapiens) (P14618 whole entry, looked up): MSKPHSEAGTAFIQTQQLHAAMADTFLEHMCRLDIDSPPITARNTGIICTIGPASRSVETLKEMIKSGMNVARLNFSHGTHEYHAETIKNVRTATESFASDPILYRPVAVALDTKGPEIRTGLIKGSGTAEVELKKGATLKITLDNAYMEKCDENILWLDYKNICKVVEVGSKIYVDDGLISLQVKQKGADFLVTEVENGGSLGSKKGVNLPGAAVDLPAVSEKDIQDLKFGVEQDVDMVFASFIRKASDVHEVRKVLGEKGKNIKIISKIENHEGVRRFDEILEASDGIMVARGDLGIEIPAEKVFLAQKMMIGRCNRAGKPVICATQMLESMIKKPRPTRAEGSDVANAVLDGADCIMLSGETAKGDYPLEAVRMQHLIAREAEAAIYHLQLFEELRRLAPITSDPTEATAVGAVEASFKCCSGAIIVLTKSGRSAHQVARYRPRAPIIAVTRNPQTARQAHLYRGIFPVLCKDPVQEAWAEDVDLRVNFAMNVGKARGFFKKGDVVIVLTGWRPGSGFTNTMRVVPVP

As for `C/C=C\C(=O)N(CC)c1ccccc1C`, the Potency result (in assay [1]; in the assay with ATS189; with CP185; in the assay on CP191; in the assay on CP201; in the assay with CP247) was “inactive” each time. Further, the Potency result in the assay on CP250, in the assay with CP256, in the assay with CP262, with CP325, in the assay on CP329 and with Dd2 was “inactive” each time. The Potency result in the assay with JCK, in the assay on N140, with PC15, in the assay on PC49, with SC27B and with TAB113 was “inactive” throughout.
As for `CN1[C@@H](CC(=O)c2ccccc2)CCC[C@@H]1C[C@@H](O)c1ccccc1`, the Potency result in [2] is “inactive”. Besides, the compound was classed as inactive in [3].
For `CCN(CC)CCC[C@H](C)Nc1c2ccc(Cl)cc2nc2ccc(OC)cc12`, the Potency in assay [2] was 25100 nM (active); in the assay with ATS189, 891 nM (active); with CP185, 708 nM (active); in the assay on CP191, 398 nM (active); in the assay with CP201, 1200 nM (active); in the assay with CP247 it was 1120 nM (active). Further, the Potency in the assay on CP250 is 447 nM (active); in the assay on CP256, 631 nM (active); in the assay on CP262, 426 nM (active); with CP325, 426 nM (active); in the assay on CP329 it was 1200 nM (active); with Dd2 it was 447 nM (active). Besides, the Potency is 3160 nM (active) in the assay on JCK; 891 nM (active) with N140; 447 nM (active) in the assay with PC15; 1580 nM (active) in the assay on PC49; 1260 nM (active) with SC27B; 891 nM (active) in the assay on TAB113. Besides, in assay [3], the outcome was inactive. Further, the Potency entry in assay [1] was “inactive”.
For `CCN[C@@H]1C[C@H](C)S(=O)(=O)c2sc(S(N)(=O)=O)cc21`, the Potency result in the assay on ATS189, in the assay with CP185, with CP191, with CP201, in the assay on CP247 and in the assay on CP250 was “inactive” in each case. Moreover, the Potency entry with CP256, in the assay with CP262, in the assay on CP325, in the assay with CP329, in the assay on Dd2 and in the assay on JCK was “inactive” each time. The Potency entry in the assay with N140, in the assay with PC15, in the assay on PC49, in the assay with SC27B and with TAB113 was “inactive” throughout.
On to `CN(C)CC[C@H](c1ccc(Br)cc1)c1ccccn1`, for which, in [2], the Potency result is “inactive”. Also, the compound was called inactive in assay [3].
`COc1c(O)cc2c(c1O)[C@@H]1O[C@@H](CO)[C@@H](O)[C@@H](O)[C@@H]1OC2=O`: the Potency result (in [1]; in the assay on ATS189; in the assay with CP185; in the assay on CP191; in the assay on CP201; in the assay with CP247) was “inactive” each time. For the same compound, the Potency entry in the assay on CP250, in the assay with CP256, with CP262, in the assay with CP325, with CP329 and in the assay on Dd2 was “inactive” throughout. In addition, the Potency result in the assay with JCK, with N140, in the assay on PC15, in the assay with PC49, with SC27B and with TAB113 was “inactive” throughout.
As to `CN(C)[C@H]1C(=O)C(C(=O)NCN2CCCC2)=C(O)[C@]2(O)C(=O)C3=C(O)c4c(O)cccc4[C@@](C)(O)[C@H]3C[C@@H]12`, the Potency result (in assay [1]; with ATS189; in the assay with CP185; in the assay on CP191; in the assay on CP201; in the assay on CP247) was “inactive” in each case. In addition, the Potency entry in the assay with CP250, with CP256, in the assay with CP262, in the assay with CP325, in the assay with CP329 and in the assay on Dd2 was “inactive” in each case. In addition, the Potency result with JCK, in the assay with N140, in the assay with PC15, with PC49, in the assay with SC27B and with TAB113 was “inactive” throughout.
For the compound `NC(=O)OC[C@H](O)COc1ccc(Cl)cc1`, the Potency entry (in assay [1]; in the assay on ATS189; in the assay on CP185; with CP191; in the assay on CP201; in the assay on CP247) was “inactive” throughout. Also, the Potency entry in the assay with CP250, in the assay on CP256, with CP262, with CP325, in the assay with CP329 and with Dd2 was “inactive” throughout. Besides, the Potency result in the assay with JCK, with N140, with PC15, in the assay on PC49, with SC27B and with TAB113 was “inactive” in each case.
Turning to `C[C@@H](C(=O)O)c1cccc(C(=O)c2ccccc2)c1`, the Potency entry in assay [2] and in assay [1] was “inactive” in each case. In [3], the outcome was inactive.
